Shown are actives, neighbours in structure and some others; about 6.2% of the full set was active somewhere.
Gal4-VP16 FLuc = counter-screen for ROR gamma inhibitors: Gal4-VP16 reporter; Drosophila S2 Gal4-VP16 UAS-luciferase, luminescence, 20 h; Potency, µM (top dose mostly 53.6 µM), actives largely listed as inhibitors; 310,000 tested, 3.5% active; AID 2546;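 note: Gal4-VP16 expression switched on by copper sulfate through the metallothionein promoter; nearly all actives have a fitted effect of over 50% in size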
RORg inh = inhibitors of mouse ROR gamma transcriptional activity; P51450; AID 2551; 310,000 tested, 5.4% active; Drosophila S2 Gal4-RORgamma UAS-luciferase reporter, 20 h; Potency, µM (series often up to 53.6 µM), actives largely listed as inhibitors; note: nearly all actives have a fitted effect of over 60% in size
Target sequence (P51450 whole entry, looked up, the tested form may be a part): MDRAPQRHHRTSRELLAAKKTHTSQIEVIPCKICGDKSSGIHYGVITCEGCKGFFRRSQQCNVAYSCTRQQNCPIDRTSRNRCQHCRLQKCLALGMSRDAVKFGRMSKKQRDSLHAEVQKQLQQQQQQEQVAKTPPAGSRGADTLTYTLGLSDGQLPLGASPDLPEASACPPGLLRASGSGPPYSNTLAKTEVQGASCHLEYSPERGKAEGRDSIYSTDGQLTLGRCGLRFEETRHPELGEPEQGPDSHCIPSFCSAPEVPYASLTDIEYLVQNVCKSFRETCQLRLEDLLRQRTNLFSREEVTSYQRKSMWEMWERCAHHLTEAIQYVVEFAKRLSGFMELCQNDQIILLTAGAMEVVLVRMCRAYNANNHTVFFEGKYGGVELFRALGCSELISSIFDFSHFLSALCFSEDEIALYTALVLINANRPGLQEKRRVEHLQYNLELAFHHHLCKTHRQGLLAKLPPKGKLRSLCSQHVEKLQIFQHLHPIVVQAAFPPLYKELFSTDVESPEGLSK
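In this cell-based reporter format, copper sulfate (700 uM final) drives Gal4–ROR gamma fusion expression from a metallothionein promoter in Drosophila Schneider cells; compounds preincubated 1 hr, reporter read after 20 hr at ambient temperature.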
Luc counter = counter-screen: inhibitors of Kinase-Glo firefly luciferase | Kinase-Glo luciferase, ATP luminescence, 8 min | Potency, µM (titrated, usually from 38.3 µM), usual class: inhibitors | AID 1379 | 200,000 tested, 0.28% active | Q27757; note: nearly all actives have a fitted effect of over 60% in size
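Compound is pinned into ATP-containing buffer (10 uM ATP, imidazole pH 7.2, 7 mM MgCl2). Kinase-Glo luciferase reagent is then added. Light output is recorded following an 8-min room-temperature incubation.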
Hits are given with their value; 0 = inactive; ? = inconclusive; - = not tested or not shown; [ ] = remark or other dose. Calls come from the whole dose curve; as a rule, active = well fitted curve in the direction sought with a large enough effect; inconclusive = small, poorly fitted or top-dose-only effect, or another doubt; inactive = no such curve, though single readings can be large; an effect the other way counts as inactive or inconclusive.

SMILES	Gal4-VP16 FLuc	RORg inh	Luc counter
CC(=O)N1c2ccc(S(=O)(=O)N3CCC(C(=O)NCc4ccccc4)CC3)cc2CC1C (stereo not drawn)	0	0	-
C=CCSc1nnc(NC(=O)Cn2cnc3c2c(=O)n(C)c(=O)n3C)s1	0	0	0
COC(=O)c1cnn(-c2ccc(F)cc2F)c1/C=N/NC(=S)NC(C)(C)C	?	1.3µM	-
C=CCCCCCCCCC(=O)O	0	0	0
CCOc1ccc(S(=O)(=O)N(CC)CC(=O)NCc2ccncc2)cc1C	0	0	-
O=C(O)c1nn(CCOc2ccccc2F)c(=O)c2ccccc12	0	0	-
COc1cccc(C=Nc2ccc(N3CCOCC3)cc2)c1O	0	0	-
CCn1c(SCC(=O)NC2CCS(=O)(=O)C2)nnc1-c1ccccc1 (stereo not drawn)	0	0	0
Cc1ccc(S(=O)(=O)CC2CSc3nc4ccccc4n32)cc1 (stereo not drawn)	1.12µM	?	0
CC(=O)Oc1ccc(C(=O)Nc2cccnc2)cc1	0	0	-
NC(=O)[C@@H]1CSSCCC(=O)N[C@@H](CCCCN=C(N)N)C(=O)NCC(=O)N[C@@H](CC(=O)O)C(=O)N[C@@H](Cc2c[nH]c3ccccc23)C(=O)N2CCC[C@H]2C(=O)N1	0	0	-
CC(C)CCC[C@@H](C)[C@H]1CC[C@H]2[C@@H]3CC[C@@H]4C[C@H](O)CC[C@]4(C)[C@H]3CC[C@]12C	0	0	-
CCc1ccccc1Nc1nc2ccccc2n1C	?	10µM	0
CC(C)n1c(NCc2ccc(N(C)C)cc2)nc2ccccc21	0	0	0
CCN(CC(=O)NCc1ccc(F)cc1)Cc1nc2cc(Cl)ccc2c(=O)[nH]1	?	0	0
CCC(=O)Nc1cccc(C(=O)/C=C/c2ccc(F)cc2)c1	?	?	0
CC(C)c1ccc2[nH]c(O)c(N=NC(=O)c3cccc(S(=O)(=O)Nc4ccc(Cl)cc4)c3)c2c1	0	0	0
CCOC(=O)CC(=O)Nc1ccccc1C(=O)O	0	0	0
CCOC(=O)COc1ccccc1/C=N\NC(=O)c1cc2c(ccc3ccccc32)o1	0	0	-
CCC(C)n1c(=S)[nH]c2ccccc2c1=O (stereo not drawn)	4.5µM	0.89µM	0
COc1ccc(Nc2nc(C)c3ccccc3n2)cc1	0	?	0
Cc1nc(C)c(C(=O)NNC(=O)Nc2ccc(Cl)cc2)s1	0	0	-
CC(C)=N/N=C1/NC(=O)C(CC(=O)Nc2cc(Cl)ccc2C)S1 (stereo not drawn)	?	11µM	0
CC(C)(C)c1ccc(/C=N/NC(=S)NC2CCCCC2)cc1	3.2µM	1.1µM	0
O=C(Nc1nc2ccccc2[nH]1)C1CC1	?	?	0
SMILES	Gal4-VP16 FLuc	RORg inh	Luc counter
CC(C)(C)C#CCn1c(/C=[N+](\[O-])C2CCCCC2)nc2ccccc21	0	10µM	-
O=c1c2ccccc2cnn1-c1nc2ccccc2[nH]1	1.12µM	0.447µM	2µM
CCOC(=O)CSC1=NC(=O)/C(=C\c2ccc(Cl)cc2)S1	12.6µM	0	0
COc1cc(/C=N/NC(N)=S)ccc1OCC(=O)Nc1ccc(C)c(C)c1	?	11.2µM	0
CC(=O)N1CCCc2cc(S(=O)(=O)N3CCCC(C(=O)N4CCN(c5cc(C)ccc5C)CC4)C3)ccc21 (stereo not drawn)	?	0	-
Cc1ccc([N+](=O)[O-])cc1N	0	0	0
Cc1ccc(NC(=S)N=Nc2c(O)[nH]c3ccccc23)cc1	1.3µM	0.32µM	0
COc1ccc(/C=N/Nc2nc(C)nc(N)n2)cc1	0	0	-
COC(=O)c1sccc1NC(=O)c1ccc(OC)cc1	0	0	0
Cc1cc(NC(=O)C2CC(=O)N(c3ccccc3Cl)C2)no1 (stereo not drawn)	0	0	-
Cc1ccc(C(=O)Nc2ccc(N3CCCC3)cc2)cc1	0	0	0
COCCCNC(=S)N1CCN(c2ccccc2)CC1	0	0	0
C=C(C)CNC(=S)Nc1cccc(N)n1	?	2.8µM	0
O=C(c1ccco1)N1CCN(Cc2cn[nH]c2-c2cccc3ccccc23)CC1	0	0	-
Cc1ccccc1CS(=O)(=O)c1nnc([C@H](CC(C)C)NC(=O)OC(C)(C)C)o1	4.47µM	7.08µM	0
COc1ccc(O)c(/C=N/NC(=O)CCC(=O)Nc2cccc(C)c2)c1	?	12.6µM	-
C/C(CCN1CCc2nc(-c3ccccc3)c(-c3ccccc3)cc2C1)=N\OC[C@@H](O)[C@@H]1O[C@@H]2OC(C)(C)O[C@@H]2[C@H]1O	0[10 µM]	0[10 µM]	-
CSc1ccc(CN(C)Cc2nc3cc(C(F)(F)F)ccc3c(=O)[nH]2)cc1	?	12.6µM	0
COCc1nc2ccccc2n1Cc1ccc(Br)cc1	?	10µM	0
CCOc1ccc(N(CC(=O)NCc2cccnc2)S(=O)(=O)c2ccc(F)cc2)cc1	0	0	-
COc1ccc(NS(=O)(=O)c2ccc(-c3coc(C)n3)cc2)cc1	0	?	-
Cc1c(C(=O)C(=O)NCc2ccco2)c2ccccc2n1C	0	0	0
COc1cccc(OCCn2cccc2/C=C2/C(=N)N3OC(C)=CC3=NC2=O)c1	0	0	-
Cc1ccc(NC(=O)Cn2ccc([N+](=O)[O-])n2)cc1Cl	0	0	0
N#Cc1sc(NCc2ccccn2)nc1Cl	0	0	-
SMILES	Gal4-VP16 FLuc	RORg inh	Luc counter
O=C(NC(=S)N1CCc2ccccc21)C1CCC1	?	2.8µM	0
O=C(N/N=C/C=C/c1cccc([N+](=O)[O-])c1)C(O)c1ccccc1 (stereo not drawn)	0	0	0
CC(=O)N[C@H]1CSSC[C@@H](C(=O)N2CCC[C@H]2C(=O)N2CCC[C@H]2C(=O)N[C@@H](CCCCN)C(=O)N[C@@H](CC(=O)O)C(N)=O)NC(=O)CNC(=O)[C@H](Cc2c[nH]c3ccccc23)NC(=O)[C@H](CCCNC(=N)N)NC(=O)[C@@H](Cc2ccc3ccccc3c2)NC(=O)[C@H](Cc2cnc[nH]2)NC(=O)[C@H](CCC(=O)O)NC1=O	0	0	-
Cc1ccc(OCCCN2C(=O)C(=O)c3cccc(C)c32)cc1	13µM	7.9µM	0
CCOC(=O)/C(=N\NC(=O)c1ccccc1)c1ccccc1	0	0	0
Cc1nc(Nc2ccc(S(N)(=O)=O)cc2)sc1-c1ccccc1	0	0	-
O=c1/c(=C/c2ccccn2)sc2nc3ccccc3n12	?	?	12.6µM
NC(=S)N/N=C/c1ccc(-n2nncc2-c2ccc(Cl)cc2)cc1	?	5.6µM	-
O=C(/C=C/c1ccc(O)cc1)OC[C@H]1O[C@@H](Oc2c(-c3ccc(O)cc3)oc3cc(O)cc(O)c3c2=O)[C@H](O)[C@@H](O)[C@@H]1O	0	0	-
CSc1ccc(/C=N/S(=O)(=O)c2ccccc2)cc1	0	0	-
Cc1nn(-c2ccccc2)c(NC(=O)NS(=O)(=O)c2ccc(Cl)cc2)c1C#N	0	0	-
COc1cccc(C(=O)O/N=C(\N)Cc2ccc(Cl)cc2)c1	13µM	0	0
CN(C)CCCN=Cc1c(O)n(Cc2ccccc2)c(=O)c2ccccc12	0	0	0
C[C@@H]1C[C@](C)(C(=O)c2ccc3c(c2)OCO3)C=C1c1ccc2c(c1)OCO2	0	0	0
O=C(c1c[nH]c2ccccc12)C(Cl)c1ccccc1 (stereo not drawn)	0	0	-
O=C(N/N=C/c1c[nH]c2ccccc12)c1cc(-c2ccc3ccccc3c2)n[nH]1	?	?	0
CC(C)(C)c1ccc(OCC(=O)NNC(=O)c2cccnc2)cc1	0	0	0
COc1cnc(-c2ccccn2)nc1Oc1cccc(C(F)(F)F)c1	11.2µM	6.31µM	-
